Experiment [1] concerns the target ATP-dependent translocase ABCB1 (Homo sapiens) (UniProt P08183). The experiment in a line: P-glycoprotein substrate transport blockade – cell-based (AID 377). The note with it: MDR1-expressing cells, fluorescent substrate accumulation slope; stronger effect = higher value; concentration not given here.
Experiment [2] can be described thus: P. berghei load reduction in hepatocytes – cell-based, HepG2, luciferase luminescence, HepG2 viability, primary screen (AID 624349; in the data active means parasite load remaining mostly below about 12%, no sharp cut-off; inactive means mostly above about 10%;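 further: 100% = mean of DMSO negative control wells on the same plate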). The note with it: P. berghei liver stage in HepG2, luciferase luminescence, concentration not given here; parasite load remaining: stronger effect = lower value; viability: measured here: HepG2 viability without parasites.
Experiment [3] in a line: compounds altering viability of human ES cells (AID 493140; call rule not given here;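 further: cells exposed to compounds for four days before counting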). The following applies: human embryonic stem cell survival screen; stronger effect = higher value.
Experiment [4] in a line: compounds altering circadian rhythm period length – cell-based, LOPAC library, luminescence reporter (AID 2774; call rule not given here;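 further: values are relative to mean of DMSO wells on each plate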). The note with it: circadian reporter cells, at 7 µM, actives lie on both sides.
Experiment [5] concerns Hepatitis C virus NS3 helicase. Description: blockers of NS3h binding to ssDNA – biochemical, fluorescence polarization, LOPAC1280 library, primary screen (AID 687035; in the data active means inhibition above about 37%). The note with it: Purified HCV NS3 helicase, Cy5-dT15 ssDNA binding fluorescence polarization; stronger effect = higher value; concentration not given here.
A short description of experiment [6]: compounds altering Cy5-DNA-NS3h complex signal – biochemical, LOPAC1280, artefact control for HCV NS3 helicase inhibitor project (AID 687037; call rule not given here). The note with it: Cy5-DNA-NS3h complex fluorescence interference counterscreen.

Inconclusive results are not listed. The source made the active and inactive calls. Unless noted, no stated cut-off is given here; in the data, active means fluorescence slope change above about 50%; inconclusive means mostly about 31% to 49%; inactive means weaker than that.

Chain of ATP-dependent translocase ABCB1 (Homo sapiens) (P08183 whole entry, looked up): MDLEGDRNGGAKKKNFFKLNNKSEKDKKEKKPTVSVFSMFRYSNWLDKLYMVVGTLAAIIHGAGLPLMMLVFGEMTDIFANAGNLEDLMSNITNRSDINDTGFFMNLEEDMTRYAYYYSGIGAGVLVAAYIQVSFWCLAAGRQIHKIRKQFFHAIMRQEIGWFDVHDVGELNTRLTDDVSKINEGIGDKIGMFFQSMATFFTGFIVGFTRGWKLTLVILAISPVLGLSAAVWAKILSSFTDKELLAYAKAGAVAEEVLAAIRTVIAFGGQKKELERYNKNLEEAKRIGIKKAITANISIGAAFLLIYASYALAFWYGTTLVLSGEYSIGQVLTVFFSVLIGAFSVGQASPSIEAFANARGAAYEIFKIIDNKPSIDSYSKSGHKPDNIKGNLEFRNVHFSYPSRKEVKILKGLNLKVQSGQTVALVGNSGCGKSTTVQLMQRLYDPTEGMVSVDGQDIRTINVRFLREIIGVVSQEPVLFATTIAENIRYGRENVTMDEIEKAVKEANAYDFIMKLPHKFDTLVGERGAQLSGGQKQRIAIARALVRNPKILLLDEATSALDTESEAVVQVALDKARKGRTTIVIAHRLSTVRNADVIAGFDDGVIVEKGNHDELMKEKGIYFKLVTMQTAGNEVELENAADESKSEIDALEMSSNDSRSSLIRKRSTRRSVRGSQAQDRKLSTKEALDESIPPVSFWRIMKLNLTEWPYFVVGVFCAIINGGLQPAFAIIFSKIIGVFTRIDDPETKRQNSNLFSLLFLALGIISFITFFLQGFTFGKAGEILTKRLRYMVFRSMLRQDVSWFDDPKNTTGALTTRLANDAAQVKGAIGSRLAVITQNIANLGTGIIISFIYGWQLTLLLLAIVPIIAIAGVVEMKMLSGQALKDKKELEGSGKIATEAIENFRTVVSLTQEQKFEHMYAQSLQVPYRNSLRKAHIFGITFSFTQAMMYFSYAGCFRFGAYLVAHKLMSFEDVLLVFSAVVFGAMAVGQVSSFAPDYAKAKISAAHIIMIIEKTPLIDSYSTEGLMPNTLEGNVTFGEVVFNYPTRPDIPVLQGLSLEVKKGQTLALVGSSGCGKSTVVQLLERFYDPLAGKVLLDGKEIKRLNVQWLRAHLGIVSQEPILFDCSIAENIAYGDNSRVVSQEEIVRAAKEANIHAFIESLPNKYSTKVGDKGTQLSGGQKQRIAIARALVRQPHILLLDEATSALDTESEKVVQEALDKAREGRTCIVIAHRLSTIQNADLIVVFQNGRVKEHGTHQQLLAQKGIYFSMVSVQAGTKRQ

Consider `CN1CCc2cc3c(c4c2C1Cc1ccccc1-4)OCO3` (stereo unspecified), for which the fluorescence slope change in experiment [1] was 11.3% (inactive).
For `CC[C@H](CO)NC(=O)[C@@H]1C=C2c3cccc4[nH]cc(c34)C[C@H]2N(C)C1`, the fluorescence slope change in experiment [1] is 0.6% (inactive). Besides, in experiment [2], the parasite load remaining is 67.8% (inactive) and the viability came out at 73.1%.
For the molecule `C=C(C(=O)OC1CC2[C@@H]3O[C@@H]3[C@@H](C1)N2C)c1ccccc1` (stereo partly specified), in experiment [1], the fluorescence slope change was 4.6% (inactive).
As to `C#C[C@]1(O)CCC2C3CCC4=CC(=O)CC[C@]4(C)C3CC[C@@]21C` (stereo partly specified), the fluorescence slope change in experiment [1] is 63.9% (active). Besides, the survival in experiment [3] is 10.7 (inactive). In experiment [2], the parasite load remaining is 97.8% (inactive) and the viability stood at 86.3%.
Regarding `CCOC(=O)NC1=C(N2CC2)C(=O)C(NC(=O)OCC)=C(N2CC2)C1=O`, in experiment [1], the fluorescence slope change is 17.2% (inactive).
In the case of `CN(C)Cc1c[nH]c2c(OCc3ccccc3)cccc12`, the fluorescence slope change in experiment [1] was 61.1% (active).
On to `C=C(C)[C@@H]1[C@H]2OC(=O)[C@@H]1[C@]1(O)C[C@H]3O[C@]34C(=O)OC2[C@]14C` (stereo partly specified), for which, in experiment [1], the fluorescence slope change was 18.3% (inactive). For the same molecule, the survival in experiment [3] is 4 (inactive).
In the same order, the values of `CCN1C[C@]2(C)CC[C@H](O)C34C5C[C@H]6C(O)C5[C@](O)(C[C@@H]6OC)C(CC32)[C@@H]14` (stereo partly specified) are -10.1% (inactive) and 6.75 (inactive).
For the molecule `C[C@@H]1CCC2[C@H](C)C3CC[C@@]4(O)[C@@H]5CC(=O)[C@H]6CC(=O)CC[C@]6(C)C5C[C@H]4[C@@H]3CN2C1` (stereo partly specified), the fluorescence slope change in experiment [1] was 16.8% (inactive).
Regarding `C=C[C@]12CN(C)C3C4COC(CC41)[C@]1(C(=O)Nc4ccccc41)[C@@H]32` (stereo partly specified), the fluorescence slope change in experiment [1] is 13.5% (inactive). For the same molecule, in experiment [3], the survival is 4 (inactive).
The matching figures for `NCCC(O)C(=O)NC1CC(N)C(OC2OC(CN)C(O)[C@H](O)[C@@H]2N)[C@H](OC2O[C@H](CO)[C@@H](O)[C@@H]2O)[C@@H]1O` (stereo partly specified): 51.6% (active) and 4.17 (inactive).
On to `CN1[C@@H](C[C@@H](O)c2ccccc2)CCC[C@H]1C[C@H](O)c1ccccc1`, for which the fluorescence slope change in experiment [1] was 85.7% (active).
Take `CCCCC[C@@H](/C=C/C=C\CCCCCCCCCC(=O)O)OO`: the survival in experiment [3] is 112 (inactive).
For the molecule `C=C1C2C[C@@]3(C4CC5C6(C3C[C@@H]2O)[C@@H](O)CC[C@@]5(C)CN(CC)[C@H]46)[C@@H]1O` (stereo partly specified), the fluorescence slope change in experiment [1] is 24.6% (inactive). Moreover, the survival in experiment [3] is 5.92 (inactive).
`CCN(CC)C(=O)N[C@H]1C[C@@H]2c3cccc4[nH]cc(c34)C[C@H]2N(C)C1`: the survival in experiment [3] was 6 (inactive).
As for `C[C@H](N)[C@@H](O)c1ccc(O)c(O)c1`, the fluorescence slope change in experiment [1] was 17.7% (inactive).
For the molecule `CCN1C[C@]2(COC)CC[C@H](OC)[C@]34C5C[C@@H]6[C@@H](OC)CC7(OCO[C@]7([C@H]13)[C@@H](O)C24)C5[C@H]6OC` (stereo partly specified), the fluorescence slope change in experiment [1] was 13% (inactive). In addition, the survival in experiment [3] was 6.42 (inactive).
As for `CCN(CC)C(=O)N[C@H]1C=C2c3cccc4[nH]cc(c34)C[C@H]2N(C)C1`, in experiment [1], the fluorescence slope change is 136% (active). In addition, the period change in experiment [4] is 0.33 h (inactive). The survival in experiment [3] is 19.8 (inactive). For the same molecule, in experiment [2], the parasite load remaining was 92.5% (inactive) and the viability amounted to 87.9%.
As for `CC1O[C@@H](O[C@@H]2C=C3CCC4C(CC[C@]5(C)[C@@H](c6ccc(=O)oc6)CC[C@]45O)[C@@]3(C)CC2)C(O)[C@@H](O)[C@H]1O` (stereo partly specified), the survival in experiment [3] was 2.83 (inactive).
Turning to `CN(CC(=O)O)/C(N)=N/P(=O)(O)O`, the fluorescence slope change in experiment [1] is 63.4% (active).
For the molecule `O=P(O)(O)Cc1ccccc1`, the survival in experiment [3] was 126 (inactive).
Turning to `COc1cc(CC(C)N)c(OC)cc1I` (stereo unspecified), the period change in experiment [4] was -0.11 h (inactive). Besides, the inhibition in experiment [5] was -3% (inactive). Besides, the fluorescence ratio (interference) in experiment [6] was 1 (inactive).
For `CN1[C@@H]2CCC[C@H]1CC(=O)C2`, the fluorescence slope change in experiment [1] was 53.5% (active).
Turning to `CCCn1c(C)c(C(=O)c2ccc3ccccc3c2)c2ccccc21`, the period change in experiment [4] was -0.02 h (inactive). Further, the inhibition in experiment [5] is -4% (inactive). Also, the fluorescence ratio (interference) in experiment [6] was 1 (inactive).
Turning to `COc1cc(C(=O)OC2CC3CCC(C2)N3C)ccc1O` (stereo unspecified), the fluorescence slope change in experiment [1] is 5.8% (inactive). In addition, in experiment [3], the survival was 1.67 (inactive).
On to `CC1OC(OC2/C=C/C=C/C=C/C=C/CC/C=C/C=C/[C@H](C)[C@@H](O)[C@@H](C)[C@H](C)OC(=O)CC(O)CC(O)CC(O)CCC(O)C(O)C[C@]3(O)CC(O)C(C(=O)O)C(C2)O3)C(O)C(N)C1O` (stereo partly specified), for which, in experiment [1], the fluorescence slope change is 108% (active). In addition, the survival in experiment [3] was 8.92 (inactive). Further, in experiment [2], the parasite load remaining was 78.6% (inactive) and the viability is 74%.
`CCN1C[C@]2(COC)CC[C@H](O)[C@@]34C5C[C@H]6C(OC)C5[C@](O)(C[C@H]6OC)C(O)(C(OC)C23)[C@@H]14` (stereo partly specified): the fluorescence slope change in experiment [1] is -9.9% (inactive). For the same molecule, the survival in experiment [3] was 4 (inactive).

Values taken from PubChem BioAssay.
